# Test results published in PubChem BioAssay (Tox21).
# A number with no mark means an inactive call. Inconclusive results are not listed. Entries that show only a call come without a potency. Active and inactive are the calls of the source. Calls follow the shape of the dose curve; as a rule, active = well fitted curve in the direction sought with a large enough effect in the repeat runs; inconclusive = weak or mixed curves; inactive = no such curve, though single readings can be large; an effect the other way counts as inactive or inconclusive.
# How the values were obtained:
# [1] = A CellTox Green Cytotoxicity Assay to monitor cytotoxicity in HEK293 cells - 32 hour (AID 1224881); also: nearly all actives have a fitted effect of over 40% in size
# How it was run: (§1)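 Cytotoxicity was tracked continuously in HEK293 cells by a DNA-binding dye excluded from viable cells. Compounds were transferred in DMSO 5 h after seeding; fluorescence was recorded at intervals up to 40 h.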
# [2] = A CellTox Green Cytotoxicity Assay to monitor cytotoxicity in HepG2 cells - 0 hour (AID 1224882); also: nearly all actives have a fitted effect of over 35% in size
# How it was run: (§2)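 Real-time, homogeneous cytotoxicity readout: dead-cell DNA staining by CellTox Green in HepG2 monolayers, fluorescence measured at timed intervals up to 40 h of continuous compound exposure.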
# [3] = A CellTox Green Cytotoxicity Assay to monitor cytotoxicity in HepG2 cells - 32 hour (AID 1224883); also: nearly all actives have a fitted effect of over 50% in size; also: potency is read from the fitted curve at half-maximal effect
# How it was run: as §2
# [4] = A CellTox Green Cytotoxicity Assay to monitor cytotoxicity in HEK293 cells - 8 hour (AID 1224884); also: nearly all actives have a fitted effect of over 35% in size
# How it was run: as §1
# [5] = qHTS RealTime-Glo MT Cell Viability Assay in HepG2 cells - 16 hour (AID 1224885); also: nearly all actives have a fitted effect of over 50% in size
# How it was run: (§3)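 Luminescence read-out: viable HepG2 cells reduce a prosubstrate to a NanoLuc substrate, giving a signal proportional to live cell number. Reads taken at 0, 8, 16, 24, 32 and 40 h of compound exposure at 37 C.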
# [6] = qHTS RealTime-Glo MT Cell Viability Assay in HEK293 cells - 8 hour (AID 1224887); also: top concentration of the series differs between compounds; nearly all actives have a fitted effect of over 50% in size
# How it was run: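 Nonlytic bioluminescent viability monitoring. HEK293 at 600 cells/well with reagent; 5 h settle; compound transfer by pintool; plates held at 37 C and read at set time points.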
# [7] = A CellTox Green Cytotoxicity Assay to monitor cytotoxicity in HEK293 cells - 16 hour (AID 1224888); also: nearly all actives have a fitted effect of over 35% in size
# How it was run: as §1
# [8] = qHTS RealTime-Glo MT Cell Viability Assay in HepG2 cells - 0 hour (AID 1224889); also: nearly all actives have a fitted effect of over 50% in size
# How it was run: as §3
# [9] = A CellTox Green Cytotoxicity Assay to monitor cytotoxicity in HepG2 cells - 8 hour (AID 1224890); also: nearly all actives have a fitted effect of over 45% in size
# How it was run: as §2
# [10] = qHTS RealTime-Glo MT Cell Viability Assay in HEK293 cells - 24 hour (AID 1224886); also: nearly all actives have a fitted effect of over 50% in size; also: potency is read from the fitted curve at half-maximal effect; as to activity change, negative = cytotoxicity: top concentration of the series differs between compounds
# How it was run: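 Nonlytic real-time viability readout: viable cells convert prosubstrate to NanoLuc substrate, giving luminescence proportional to live cell number. HEK293, 600 cells/well, compound added after 5 h, continuous culture at 37 C.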
smiles,measurement,setting,value
O=S(=O)(c1ccccc1)c1ccc(Cl)cc1,Potency,[1],inactive
same,Potency,[2],inactive
same,Potency,[3],inactive
same,Potency,[4],inactive
same,Potency,[5],inactive
same,Potency,[6],inactive
same,Potency,[7],inactive
same,Potency,[8],inactive
same,Potency,[9],inactive
Nc1nc(Cl)nc2c1ncn2[C@@H]1O[C@H](CO)[C@@H](O)[C@@H]1F,Potency,[1],inactive
same,Potency,[2],inactive
same,Potency,[3],inactive
same,Potency,[4],inactive
same,Potency,[5],inactive
same,Potency,[10],4.77 µM (active)
same,Potency,[7],inactive
same,Potency,[8],inactive
same,Potency,[9],inactive
CC1=NN(c2ccc(C(=O)O)cc2)C(=O)C1,Potency,[1],inactive
same,Potency,[2],inactive
same,Potency,[3],inactive
same,Potency,[4],inactive
same,Potency,[5],inactive
same,Potency,[10],inactive
same,Potency,[7],inactive
same,Potency,[8],inactive
same,Potency,[9],inactive
CC(C)OCC1CO1 (centres undefined),Potency,[1],inactive
same,Potency,[2],inactive
same,Potency,[3],inactive
same,Potency,[4],inactive
same,Potency,[5],inactive
same,Potency,[6],inactive
same,Potency,[7],inactive
same,Potency,[8],inactive
same,Potency,[9],inactive
CCC(=O)Oc1ccc(/C(CC)=C(\CC)c2ccc(OC(=O)CC)cc2)cc1,Potency,[1],inactive
same,Potency,[2],inactive
same,Potency,[3],inactive
same,Potency,[4],inactive
same,Potency,[5],inactive
same,Potency,[10],21.9 µM (active)
same,Potency,[7],inactive
same,Potency,[8],inactive
same,Potency,[9],inactive
CCNC(=O)N1CCN(CCCC(c2ccc(F)cc2)c2ccc(F)cc2)CC1,Potency,[1],inactive
same,Potency,[2],inactive
same,Potency,[3],21.3 µM (active)
same,Potency,[4],inactive
same,Potency,[5],inactive
same,Potency,[10],16.9 µM (active)
same,Potency,[7],inactive
same,Potency,[8],inactive
same,Potency,[9],inactive
CCCCCCCCCCCCCCCCBr,cytotoxicity increase,[1],0.813% [at 15.8 µM]
same,cytotoxicity,[2],-3.37% [at 15.8 µM]
same,cytotoxicity increase,[3],-8.22% [at 15.8 µM]
same,cytotoxicity increase,[4],-1.67% [at 15.8 µM]
same,"activity change, negative = cytotoxic",[5],2.39% [at 15.8 µM]
same,"activity change, negative = cytotoxicity",[6],3.99% [at 15.8 µM]
same,activity change,[7],"2.24% [at 15.8 µM, stronger effect = higher value]"
same,"activity change, negative = cytotoxicity",[8],6.9% [at 15.8 µM]
same,cytotoxicity increase,[9],-4.5% [at 15.8 µM]
OC(CCCN1CCCCC1)(c1ccccc1)c1ccccc1,Potency,[1],inactive
same,Potency,[2],inactive
same,Potency,[3],inactive
same,Potency,[4],inactive
same,Potency,[5],inactive
same,Potency,[6],inactive
same,Potency,[7],inactive
same,Potency,[8],inactive
same,Potency,[9],inactive
CCCOC(=O)c1ccc(C(=O)OCCC)nc1,Potency,[1],inactive
same,Potency,[2],inactive
same,Potency,[3],inactive
same,Potency,[4],inactive
same,Potency,[5],inactive
same,Potency,[10],inactive
same,Potency,[7],inactive
same,Potency,[8],inactive
same,Potency,[9],inactive
OCC1CC=CCC1 (centres undefined),Potency,[1],inactive
same,Potency,[2],inactive
same,Potency,[3],inactive
same,Potency,[4],inactive
same,Potency,[5],inactive
same,Potency,[10],inactive
same,Potency,[7],inactive
same,Potency,[8],inactive
same,Potency,[9],inactive
CC1(C)O[C@@H]2C[C@H]3[C@@H]4CCC5=CC(=O)C=C[C@]5(C)[C@H]4[C@@H](O)C[C@]3(C)[C@]2(C(=O)CO)O1,Potency,[1],inactive
same,Potency,[2],inactive
same,Potency,[3],inactive
same,Potency,[4],inactive
same,Potency,[5],inactive
same,Potency,[10],inactive
same,Potency,[7],inactive
same,Potency,[9],inactive
COC(=O)c1cc(Cl)ccc1NS(=O)(=O)C(F)(F)F,Potency,[1],inactive
same,Potency,[2],inactive
same,Potency,[3],inactive
same,Potency,[4],inactive
same,Potency,[5],inactive
same,Potency,[6],inactive
same,Potency,[7],inactive
same,Potency,[8],inactive
same,Potency,[9],inactive
CCCCCCOC(=O)C(C)C,Potency,[1],inactive
same,Potency,[2],inactive
same,Potency,[3],inactive
same,Potency,[4],inactive
same,Potency,[5],inactive
same,Potency,[10],inactive
same,Potency,[7],inactive
same,Potency,[8],inactive
same,Potency,[9],inactive
CC1CC(O)CC(C)(C)C1 (centres undefined),Potency,[1],inactive
same,Potency,[2],inactive
same,Potency,[3],inactive
same,Potency,[4],inactive
same,Potency,[5],inactive
same,Potency,[10],inactive
same,Potency,[7],inactive
same,Potency,[8],inactive
same,Potency,[9],inactive
CCC(C)(C)C1CCC(O)CC1 (centres undefined),Potency,[1],inactive
same,Potency,[2],inactive
same,Potency,[4],inactive
same,Potency,[5],inactive
same,Potency,[10],inactive
same,Potency,[6],inactive
same,Potency,[7],inactive
same,Potency,[8],inactive
same,Potency,[9],inactive
